Assay [1] deals with human Peroxisome Proliferator-activated Receptor alpha (PPARa), PPARA (gene 5465) (UniProt Q07869). The experiment in a line: NVS_NR_hPPARa: NovaScreen (NVS) Nuclear Receptor Binding Assay for human Peroxisome Proliferator-activated Receptor alpha (PPARa) (AID 2283359).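 Note: activity means loss of TR-FRET signal versus DMSO baseline.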 The method in brief:
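One-hour incubation, cell-free extracted protein, TR-FRET binding readout; signal loss vs DMSO scored. Screen: 25 uM duplicates, confirmatory dose series for actives.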

The target of assay [2] is human Thyroid Receptor Alpha (TRa), THRA (gene 7067) (UniProt P10827). In words: NVS_NR_hTRa_Antagonist: NovaScreen (NVS) Nuclear Receptor Binding Assay for human Thyroid Receptor Alpha Antagonism (TRa) (AID 2283362).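 Note: activity is loss of signal relative to DMSO baseline.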 In short, it runs like this: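 AlphaLISA chemiluminescent immunoassay readout, taken 1 h post-dosing in a cell-free system with extracted protein. Activity was scored as signal loss against DMSO negative control, from duplicate single-concentration (25 uM) testing followed by concentration-response follow-up.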

Assay [3] has as its target Retinoic acid receptor alpha (Homo sapiens) (UniProt P10276). In words: NVS_NR_hRARa_Agonist: NovaScreen (NVS) Nuclear Receptor Binding Assay for human Retinoic Acid Alpha Receptor Agonism (RAR) (AID 2283361). In short, it runs like this:
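Compounds screened at 25 uM, duplicate, then in concentration series if active. Detection: TR-FRET gain of signal versus DMSO after 2 h with cell-free extracted RARα.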

Assay [4] has as its target Glucocorticoid receptor (Homo sapiens) (UniProt P04150). In words: NVS_NR_hGR: NovaScreen (NVS) Nuclear Receptor Binding Assay for human Glucocorticoid Receptor (GR) (AID 2283363).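 For AC50: activity is loss of specific radioligand binding signal relative to DMSO.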 The method in brief:
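Single-readout cell-free binding: radioligand plus extracted receptor, 16-hour dosing, filter radiodetection; 25 uM duplicate primary, concentration series secondary.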

For assay [5], the target named is human Adenosine Transporter (Adot), SLC29A1 (gene 2030) (UniProt Q99808). In words: NVS_TR_hAdoT: NovaScreen (NVS) Transporter Assay for human Adenosine Transporter (Adot) (AID 2283368). The method in brief: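 Binding displacement on U937 extracted protein, read 1 h post-dose by filtration and scintillation counting. Primary duplicate test at 25 uM, then singleton concentration series with 50 uM top; DMSO baseline.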

Assay [6] addresses guinea pig Sigma Receptor, Non-selective Binding, SIGMAR1 (gene 100135589) (UniProt Q60492). The experiment in a line: NVS_OR_gSIGMA_NonSelective: NovaScreen (NVS) Nuclear Receptor Binding Assay for guinea pig Sigma Receptor, Non-selective Binding (AID 2283367). In short, it runs like this: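 Test chemicals were screened in duplicate at 25 uM, then in concentration series if active, against radioligand binding to guinea pig brain membranes; filtration and scintillation counting at 1 h measured remaining bound ligand.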

Assay [7] relates to guinea pig Dopamine Transporter (DAT), gene 100714898. In words: NVS_TR_gDAT: NovaScreen (NVS) Transporter Assay for guinea pig Dopamine Transporter (DAT) (AID 2283369).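 Note: active compounds lower bound radioligand signal relative to DMSO.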 In short, it runs like this: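 Cell-free striatal membrane prep (guinea pig), 2 h exposure, filtration + scintillation readout of radioligand binding. Single-point 25 uM duplicate; actives rerun singleton, top conc 50 uM.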

The target of assay [8] is Nuclear receptor subfamily 1 group I member 2 (Homo sapiens) (UniProt O75469). In words: NVS_NR_hPXR: NovaScreen (NVS) Nuclear Receptor Binding Assay for human Pregnane X Receptor (PXR) (AID 2283365).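 Note: a drop in FRET signal versus DMSO baseline means the compound binds.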 In short, it runs like this:
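TR-FRET signal read at 2 h in a cell-free human PXR binding format. DMSO served as negative control and baseline; activity scored as signal loss. Single-concentration duplicate screen (25 uM), then concentration-response follow-up.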

Assay [9] addresses rat Androgen Receptor (AR), Ar (gene 24208) (UniProt P15207). In words: NVS_NR_rAR: NovaScreen (NVS) Nuclear Receptor Binding Assay for rat Androgen Receptor (AR) (AID 2283366). In short, it runs like this: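 Actives from a duplicate single-concentration (25 uM) primary run went on to concentration series. Displacement of radioligand was counted by filtration and scintillation, 18 h post-dose, using prostate extracts from testosterone-pretreated rats, with DMSO as baseline.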

The structures appear in SMILES notation. Values joined by “and” are separate entries in the source; they are usually repeats but may differ in a detail not shown here. Identical values can stand only once. Records with an inconclusive call do not appear. Active and inactive are the calls of the source. Rule for the calls: active = hit-call score of the fitted dose curve at least 0.9, where 1 is the maximum; inconclusive = response in the unintended direction; inactive = score below 0.9.

Chain of Glucocorticoid receptor (Homo sapiens) (P04150 whole entry, looked up): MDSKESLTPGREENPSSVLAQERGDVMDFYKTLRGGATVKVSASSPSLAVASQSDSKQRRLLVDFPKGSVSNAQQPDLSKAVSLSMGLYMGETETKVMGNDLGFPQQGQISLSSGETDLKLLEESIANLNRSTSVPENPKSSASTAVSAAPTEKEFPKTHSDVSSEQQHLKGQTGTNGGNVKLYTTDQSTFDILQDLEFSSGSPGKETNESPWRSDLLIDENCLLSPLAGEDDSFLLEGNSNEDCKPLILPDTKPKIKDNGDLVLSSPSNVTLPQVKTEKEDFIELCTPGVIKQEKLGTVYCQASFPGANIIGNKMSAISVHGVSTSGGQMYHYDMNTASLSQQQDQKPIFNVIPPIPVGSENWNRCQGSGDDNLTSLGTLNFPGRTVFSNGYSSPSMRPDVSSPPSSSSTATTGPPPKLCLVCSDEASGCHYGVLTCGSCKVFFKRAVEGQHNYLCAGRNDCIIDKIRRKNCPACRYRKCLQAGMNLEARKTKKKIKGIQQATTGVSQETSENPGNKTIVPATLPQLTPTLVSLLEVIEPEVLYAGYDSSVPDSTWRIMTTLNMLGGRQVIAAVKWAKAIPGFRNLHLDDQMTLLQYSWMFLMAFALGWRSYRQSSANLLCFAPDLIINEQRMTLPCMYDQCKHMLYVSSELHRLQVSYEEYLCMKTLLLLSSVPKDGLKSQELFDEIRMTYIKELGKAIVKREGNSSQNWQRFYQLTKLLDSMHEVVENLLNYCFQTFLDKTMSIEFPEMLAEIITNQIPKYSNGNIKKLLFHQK
Chain of human Adenosine Transporter (Adot), SLC29A1 (gene 2030) (Q99808 whole entry, looked up): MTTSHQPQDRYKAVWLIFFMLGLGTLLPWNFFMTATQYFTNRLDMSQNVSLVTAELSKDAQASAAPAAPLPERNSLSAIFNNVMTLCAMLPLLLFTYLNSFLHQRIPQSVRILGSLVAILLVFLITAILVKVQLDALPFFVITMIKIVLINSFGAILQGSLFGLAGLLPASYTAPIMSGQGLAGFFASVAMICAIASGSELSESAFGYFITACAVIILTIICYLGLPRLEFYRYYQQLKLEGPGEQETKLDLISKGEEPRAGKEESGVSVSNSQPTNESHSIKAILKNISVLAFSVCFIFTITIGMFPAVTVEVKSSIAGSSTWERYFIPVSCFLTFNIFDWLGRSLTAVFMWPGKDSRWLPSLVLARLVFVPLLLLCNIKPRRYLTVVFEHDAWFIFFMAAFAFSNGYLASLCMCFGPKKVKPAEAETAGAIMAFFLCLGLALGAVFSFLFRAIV
Chain of human Peroxisome Proliferator-activated Receptor alpha (PPARa), PPARA (gene 5465) (Q07869 whole entry, looked up): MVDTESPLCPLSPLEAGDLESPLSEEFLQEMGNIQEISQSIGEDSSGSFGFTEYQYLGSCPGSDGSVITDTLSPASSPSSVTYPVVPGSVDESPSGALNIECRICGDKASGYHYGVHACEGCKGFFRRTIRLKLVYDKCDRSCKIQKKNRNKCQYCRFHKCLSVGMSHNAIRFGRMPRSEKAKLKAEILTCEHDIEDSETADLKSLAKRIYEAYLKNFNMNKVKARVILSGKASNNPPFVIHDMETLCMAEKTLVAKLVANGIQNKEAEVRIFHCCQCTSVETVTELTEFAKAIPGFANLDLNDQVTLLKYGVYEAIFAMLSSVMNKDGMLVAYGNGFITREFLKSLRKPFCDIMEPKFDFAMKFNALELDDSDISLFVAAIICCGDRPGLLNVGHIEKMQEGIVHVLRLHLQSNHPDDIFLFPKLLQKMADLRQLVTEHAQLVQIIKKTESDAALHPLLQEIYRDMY
Chain of guinea pig Sigma Receptor, Non-selective Binding, SIGMAR1 (gene 100135589) (Q60492 whole entry, looked up): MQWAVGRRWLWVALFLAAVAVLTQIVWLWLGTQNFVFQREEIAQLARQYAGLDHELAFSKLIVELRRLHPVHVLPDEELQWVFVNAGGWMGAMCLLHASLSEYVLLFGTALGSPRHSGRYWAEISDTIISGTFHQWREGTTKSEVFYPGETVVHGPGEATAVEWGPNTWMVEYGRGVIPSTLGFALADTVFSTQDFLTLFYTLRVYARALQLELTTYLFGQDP
Chain of Nuclear receptor subfamily 1 group I member 2 (Homo sapiens) (O75469 whole entry, looked up): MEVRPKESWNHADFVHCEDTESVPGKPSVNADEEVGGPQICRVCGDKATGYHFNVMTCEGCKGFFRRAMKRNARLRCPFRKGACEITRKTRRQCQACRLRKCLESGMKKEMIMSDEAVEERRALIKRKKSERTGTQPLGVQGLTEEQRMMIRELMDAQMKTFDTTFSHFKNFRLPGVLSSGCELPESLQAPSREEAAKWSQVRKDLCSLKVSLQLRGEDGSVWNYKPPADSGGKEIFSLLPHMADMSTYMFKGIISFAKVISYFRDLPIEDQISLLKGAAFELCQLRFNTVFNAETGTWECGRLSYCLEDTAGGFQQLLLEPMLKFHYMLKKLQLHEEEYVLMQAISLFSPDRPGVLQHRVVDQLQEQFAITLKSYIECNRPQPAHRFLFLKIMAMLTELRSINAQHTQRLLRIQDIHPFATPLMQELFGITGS
Chain of human Thyroid Receptor Alpha (TRa), THRA (gene 7067) (P10827 whole entry, looked up): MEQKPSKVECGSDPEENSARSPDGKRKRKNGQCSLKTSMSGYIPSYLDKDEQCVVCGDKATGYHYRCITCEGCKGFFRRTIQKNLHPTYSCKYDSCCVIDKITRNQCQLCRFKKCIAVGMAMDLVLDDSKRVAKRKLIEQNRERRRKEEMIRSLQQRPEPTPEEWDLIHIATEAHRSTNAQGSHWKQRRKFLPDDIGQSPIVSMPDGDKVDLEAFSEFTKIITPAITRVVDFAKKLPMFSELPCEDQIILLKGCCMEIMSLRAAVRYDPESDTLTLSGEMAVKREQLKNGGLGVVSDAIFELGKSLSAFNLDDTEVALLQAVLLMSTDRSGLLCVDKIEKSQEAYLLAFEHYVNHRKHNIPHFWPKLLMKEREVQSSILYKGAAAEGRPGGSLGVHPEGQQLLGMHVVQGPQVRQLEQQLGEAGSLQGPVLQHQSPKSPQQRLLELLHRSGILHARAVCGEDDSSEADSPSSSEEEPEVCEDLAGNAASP
Chain of Retinoic acid receptor alpha (Homo sapiens) (P10276 whole entry, looked up): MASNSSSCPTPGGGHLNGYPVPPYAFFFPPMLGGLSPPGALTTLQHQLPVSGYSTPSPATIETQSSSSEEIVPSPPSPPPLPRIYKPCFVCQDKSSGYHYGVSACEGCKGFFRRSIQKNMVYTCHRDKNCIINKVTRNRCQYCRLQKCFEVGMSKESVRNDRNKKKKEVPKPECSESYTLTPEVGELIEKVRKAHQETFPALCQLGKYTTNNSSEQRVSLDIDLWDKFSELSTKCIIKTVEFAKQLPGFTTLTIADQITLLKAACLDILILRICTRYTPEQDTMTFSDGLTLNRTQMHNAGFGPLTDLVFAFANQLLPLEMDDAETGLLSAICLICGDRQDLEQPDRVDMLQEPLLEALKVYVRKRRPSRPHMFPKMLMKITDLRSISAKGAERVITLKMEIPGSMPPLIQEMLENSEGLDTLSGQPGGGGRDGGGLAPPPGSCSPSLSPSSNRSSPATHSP
Chain of rat Androgen Receptor (AR), Ar (gene 24208) (P15207 whole entry, looked up): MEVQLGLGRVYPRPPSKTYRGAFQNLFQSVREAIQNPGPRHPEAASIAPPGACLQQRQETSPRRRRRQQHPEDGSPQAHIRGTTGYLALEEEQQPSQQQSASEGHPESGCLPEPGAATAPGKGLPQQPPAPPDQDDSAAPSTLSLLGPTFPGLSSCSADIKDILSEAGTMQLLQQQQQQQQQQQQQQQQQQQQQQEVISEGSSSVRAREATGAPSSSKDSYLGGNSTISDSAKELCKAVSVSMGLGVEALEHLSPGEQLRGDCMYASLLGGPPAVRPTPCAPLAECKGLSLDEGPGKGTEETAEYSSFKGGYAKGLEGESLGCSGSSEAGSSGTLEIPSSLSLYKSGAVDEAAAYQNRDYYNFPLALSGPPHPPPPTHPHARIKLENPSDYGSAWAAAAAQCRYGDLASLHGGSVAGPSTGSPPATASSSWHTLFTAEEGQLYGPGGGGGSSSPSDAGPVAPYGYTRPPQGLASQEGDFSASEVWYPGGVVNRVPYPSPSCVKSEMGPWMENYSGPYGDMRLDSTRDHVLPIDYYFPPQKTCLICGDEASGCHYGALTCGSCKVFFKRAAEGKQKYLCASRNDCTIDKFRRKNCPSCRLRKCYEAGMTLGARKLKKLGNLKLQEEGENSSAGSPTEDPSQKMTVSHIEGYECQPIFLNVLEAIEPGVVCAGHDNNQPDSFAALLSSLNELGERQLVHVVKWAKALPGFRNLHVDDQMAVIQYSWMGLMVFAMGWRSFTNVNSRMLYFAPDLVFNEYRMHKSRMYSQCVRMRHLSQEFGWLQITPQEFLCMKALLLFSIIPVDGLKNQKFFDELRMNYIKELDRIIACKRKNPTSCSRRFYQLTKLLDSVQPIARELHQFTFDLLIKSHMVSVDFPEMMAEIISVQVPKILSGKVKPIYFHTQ

As to `CCCCCCCCCCCO`, in [1], the compound was called inactive. Also, in assay [2], the AC50 is 28.4 µM (active).

On to `O=C(OCCCCCCOC(=O)c1ccccc1)c1ccccc1`, for which, in [3], the compound was called inactive.

With `CC/C(=C(/CC)c1ccc(O)cc1)c1ccc(O)cc1`, the compound was classed as inactive in assay [1]. Besides, the concentration at half-maximal activity (AC50) in [4] was 177 nM (active) and 162 nM (active) and 1.27 µM (active); in assay [5], 17.6 µM (active).

For `Clc1cc(Cl)c2c(c1)N=C1CCCCCN1C2`, the compound was classed as inactive in assay [1]. Further, in assay [6], the AC50 is 0.542 µM (active).

Take `Cc1oc2c(NC(=O)c3c(Cl)cccc3Cl)cccc2c1C(C)(C)O`: the half-maximal activity concentration (AC50) in assay [5] was 25 µM (active).

On to `CCCOC(=O)c1cc(O)c(O)c(O)c1`, for which, in [7], the concentration at half-maximal activity (AC50) was 25 µM (active).

Turning to `CN(C[C@@H](CC[N+]12CCC(C3CCCCC3)(CC1)CC2)c1ccc(Cl)c(Cl)c1)C(=O)c1cc(C(F)(F)F)cc(C(F)(F)F)c1`, the AC50 in assay [4] is 6.49 µM (active); in assay [8] it was 25 µM (active).

On to `CC(C)(O)c1ccc(CNC(=O)c2cccnc2Oc2ccc3nonc3c2)cc1`, for which the compound was called inactive in assay [4].

For `CCCCCc1ccc(N)cc1`, the concentration at half-maximal activity (AC50) in assay [7] is 25 µM (active).

With `Oc1ccc2ccccc2c1`, the compound was called inactive in assay [4]. The AC50 in [7] was 21.3 µM (active).

Consider `CCCCCCCCCCCC[N+](C)(C)C`, for which the AC50 in assay [6] is 0.123 µM (active); in assay [7], 25 µM (active). Besides, the result in assay [5] was inactive.

As for `O=C(O)c1ccccc1-n1cc(C(=O)O)c(=O)c2cc(Nc3c(F)cc(F)cc3Cl)c(Cl)cc21`, in assay [4], the AC50 was 25 µM (active).

`CC1(C)NC(=O)N(c2ccc([N+](=O)[O-])c(C(F)(F)F)c2)C1=O`: the result in assay [8] was inactive.

`Cc1cc(F)ccc1-c1cc(N2CC[C@@H](O)[C@H]2CO)ncc1N(C)C(=O)C(C)(C)c1cc(C(F)(F)F)cc(C(F)(F)F)c1`: the AC50 in [4] is 4.3 µM (active); in [7] it was 8.3 µM (active). In addition, the compound was called inactive in assay [9].

`COc1cc(C(=O)NC2CCN(C)CC2)ccc1Nc1ncc2c(n1)N(C1CCCC1)CC(F)(F)C(=O)N2C`: the AC50 in assay [4] is 9.44 µM (active); in [6], 9.05 µM (active); in [5], 1.27 µM (active); in assay [7] it was 13.8 µM (active).

Consider `CCCCCCCCN(C)CCCCCCCC`, for which, in assay [6], the AC50 was 0.212 µM (active).

In the case of `NC(=O)c1nc(-c2cccc(-c3cc(F)ccc3OCC(F)(F)C(F)(F)F)c2)n[nH]1`, the compound was classed as inactive in assay [8].

Consider `O=C1c2ccccc2C(=O)N1CCc1noc(-c2ccc(CN3CCCCCC3)s2)n1`, for which the AC50 in assay [6] was 6.76 µM (active); in [5], 21.1 µM (active); in assay [7], 13.9 µM (active).

Consider `COc1cccc([C@H](O)C2CCN(CCc3ccc(F)cc3)CC2)c1OC`, for which the values for the concentration at half-maximal activity (AC50) in [6] and in [7] were 0.29 µM (active) and 19.9 µM (active), respectively.

Regarding `Oc1ccccc1`, in assay [8], the compound was classed as inactive.

As to `COc1ccc2cc(S(=O)(=O)N[C@H](CC(=O)N[C@H](Cc3ccc(CN4[C@H](C)CCC[C@@H]4C)cc3)C(=O)N(C)C(C)C)c3ccc4c(c3)OCO4)ccc2c1`, the compound was classed as inactive in assay [4]. The AC50 in assay [6] is 1.74 µM (active); in assay [5] it was 9.24 µM (active); in assay [7], 13.9 µM (active).

On to `Clc1ccccc1C(c1ccccc1)(c1ccccc1)n1ccnc1`, for which the concentration at half-maximal activity (AC50) in [4] was 0.7 µM (active). In [8], the outcome was inactive.

As to `O=c1[nH]sc2ccccc12`, the AC50 is 17.2 µM (active) in assay [5] and 40.5 µM (active) in assay [7].

As for `c1ccc(C[n+]2cccc3ccccc32)cc1`, the concentration at half-maximal activity (AC50) was 8.14 µM (active) in assay [6] and 10.1 µM (active) in assay [7].

`CCCCCCCC[Si](OCC)(OCC)OCC`: the call in [8] was inactive.

Turning to `CCOC(=O)O[C@H](C)OC(=O)c1ccc2c(c1)cc(C(=O)NC1CCN(C(C)C)CC1)n2Cc1cc(-c2ccc(Cl)s2)on1`, the AC50 in [4] is 4.59 µM (active); in assay [6], 0.226 µM (active); in [7], 13.8 µM (active).

Regarding `CCN(Cc1cccnc1)C(=O)c1cccc(Cl)c1[C@]1(C)C(=O)N(Cc2ccc(OC)cc2OC)c2ccc(Cl)cc21`, the AC50 in assay [4] was 4.93 µM (active); in [5], 1.55 µM (active).

Take `CN(C)C(=O)C1(N2CCCCC2)CCN(CC[C@@]2(c3ccc(Cl)c(Cl)c3)CN(C(=O)c3ccccc3)CCO2)CC1`: the results for the AC50 in assay [4], in assay [6] and in [7] were 3.41 µM (active), 6 µM (active) and 6.54 µM (active), respectively.

`Cc1occc1C(=O)Nc1ccc(C(=O)N2CCC(F)(F)/C(=C\C(=O)N3CCC(N4CCCCC4)CC3)c3ccccc32)cc1`: the concentration at half-maximal activity (AC50) in assay [6] was 2.93 µM (active); in [5] it was 8.75 µM (active); in assay [7], 7.8 µM (active).

As for `Cc1ccc2oc(CN(Cc3ccccc3)C(=O)Nc3c(F)cc(F)cc3F)c(-c3ccc(Cl)cc3)c2c1`, the AC50 in assay [5] was 1.1 µM (active). Further, the call in assay [7] was inactive.

The record behind these values is PubChem BioAssay (EPA / NIEHS).
